# Reference: PubChem BioAssay (NCI)
# The panel holds about 83,000 compounds, 20% with a hit somewhere; the sample as a whole holds those more often.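 Plates (96-well) were seeded with cells, treated with compound at one concentration, and incubated for 48 hours before percent growth was determined.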 A number with no mark means an inactive call. Calls of active or inactive are those of the source. The calls were made as follows: active = growth percent below 10; inactive = the rest.
# Experiments:
# Experiment in all cases: NCI-60 one-dose screen, 48 h (100 = growth as untreated, 0 = no growth, -100 = all killed)
# Conditions in all cases: 10 µM unless noted
# SK-MEL-2 melanoma = tested on: SK-MEL-2 melanoma
# EKVX NSCLC = tested on: EKVX NSCLC
# SN12C renal = tested on: SN12C renal
# UO-31 renal = tested on: UO-31 renal
# TK-10 renal = tested on: TK-10 renal
# ACHN renal = tested on: ACHN renal
# CAKI-1 renal = tested on: CAKI-1 renal
# A498 renal = tested on: A498 renal
# CCRF-CEM leukemia = tested on: CCRF-CEM leukemia
# MOLT-4 leukemia = tested on: MOLT-4 leukemia
SMILES,growth (SK-MEL-2 melanoma),growth (EKVX NSCLC) [%],growth (SN12C renal),growth (UO-31 renal),growth (TK-10 renal),growth (ACHN renal),growth (CAKI-1 renal),growth (A498 renal),growth (CCRF-CEM leukemia),growth (MOLT-4 leukemia)
N#C/C(=C\c1ccc(-c2cccc(C(F)(F)F)c2)o1)c1ccccc1,98.9%,67,90.2%,68.7%,150%,85.2%,69%,102%,97%,89.7%
CC[C@]12C=CCN3CC[C@@]4(c5ccc(OC)cc5N(C)[C@H]4[C@@](O)(C(=O)OC)[C@@H]1OC(=O)CCC[P+](c1ccccc1)(c1ccccc1)c1ccccc1)[C@@H]32,-65.3% (active),10.3,2.73% (active),80%,22.3%,89.9%,52.2%,13.7%,11.1%,5.41% (active)
O=C(Nc1ccccc1O)c1ccc(CNC(=O)c2ccsc2Nc2ccnc(C(F)(F)F)c2)cc1,-20.9% (active),37.8,45.9%,19.1%,-13.7% (active),20.2%,9.72% (active),-14.5% (active),5.36% (active),4.64% (active)
O=C(/C=C/c1ccc(Oc2ccc(Br)cc2)cc1)c1ccc(Br)cc1,96.5%,103,97.2%,78.8%,95.2%,102%,93.5%,73.6%,91.9%,90.5%
CC1(C)CC[C@]23CC[C@]4(C)[C@H](CC[C@@H]5[C@@]6(C)C/C(=C/c7ccncc7)C(=O)C(C)(C)[C@@H]6CC[C@]54C)[C@H]2[C@H]1OC3,80.9%,92.3,76.7%,57.1%,97%,91%,66.4%,-3.63% (active),44.3%,50.4%
O=C(CCl)NNc1nccc(Nc2ccc(S(=O)(=O)Nc3ccncc3)cc2)n1,38%,62.2,23.8%,63.3%,74.6%,37.7%,30.4%,80.8%,23.8%,44%
O=C(N/N=C/c1cc(Cl)ccc1O)c1ccccc1Nc1ccnc(C(F)(F)F)c1,90.7%,22.9,20.7%,21.1%,46.4%,14.9%,34.6%,65.7%,12.4%,55%
CN(C)c1ccc(-c2nc(-c3ccccc3)c(-c3ccccc3)[nH]2)cc1,83.9%,61.1,92.9%,84.8%,99.6%,94%,84.6%,82.4%,90%,83.4%
O=C(O)[C@@H](Cc1ccc2ccccc2c1)NC(=O)n1c2ccccc2c2ccccc21,33.3%,47.9,34.1%,38.9%,58.1%,48.8%,30.5%,9.24% (active),13%,24.5%
O=C(Cc1ccccc1)Nc1cccc(N=Cc2ccccc2O)c1,116%,104,96.6%,77.6%,103%,110%,80.8%,115%,106%,101%
O=P(O)(O)OCC1OC(n2cnc3c(NCc4ccco4)ncnc32)C(O)C1O (stereo not given),89.2%,48.6,12.1%,-6.51% (active),60.9%,4.1% (active),-42.3% (active),7.68% (active),-31.5% (active),16%
COC(=O)CC[C@@H]1O[C@@H](c2ccc(F)cc2)[C@@H](O)[C@H]1O,109%,104,109%,94%,101%,101%,96.8%,112%,107%,105%
O=C(Nc1cnc(Nc2ccc(N3CCOCC3)nc2)nc1Oc1ccc(C(F)(F)F)cc1)c1ccncc1,94.8%,100,85%,98.4%,107%,98.9%,90.4%,95.8%,90.8%,101%
COc1ccc(/C=C/C(=O)c2cc(OC)c(OC)c(OC)c2)cc1OCC(=O)Nc1nc2ccc(OC(F)(F)F)cc2s1,45.7%,62.1,19.1%,3.8% (active),-6.47% (active),-1.17% (active),9.57% (active),68.1%,20.4%,0.429% (active)
Nc1nc(N)c(N=Nc2ccccc2)c(-c2ccccc2)n1,85.3%,51.3,56%,36%,55.1%,60.4%,45.3%,31%,52.6%,46.6%
Cc1ccc(-c2csc(N(C(=O)N3CCN(c4cc5c(cc4F)c(=O)c(C(=O)O)cn5C4CC4)CC3)c3ccccc3)n2)cc1,-4.42% (active),20.9,9.07% (active),7.46% (active),20.6%,5.63% (active),2.42% (active),7.58% (active),21%,16.6%
CCN(CC)CCN1C(=O)c2c(c(C)c3c(oc4ccc(OC)cc43)c2C)C1=O,115%,101,92.6%,17.5%,94.3%,9.28% (active),95.8%,90.8%,90.2%,96.2%
C/C=C(/C)n1cnc2c(Nc3ccccn3)nc(Cl)nc21,97.1%,96.9,94.1%,80.8%,114%,99.9%,94.2%,111%,104%,100%
Oc1c(CN2CCC(N3CCCCC3)CC2)cc(Cc2cc(CN3CCC(N4CCCCC4)CC3)c(O)c3ncccc23)c2cccnc12,41.4%,26,34.2%,12.4%,33.5%,13.8%,25.5%,77.7%,6.54% (active),6.56% (active)
COc1ccc(C2CC(c3cc(OC)c(OC)c(OC)c3)=NO2)cc1OCCCCOc1cc2c(cc1OC)C(=O)N1CCC[C@H]1C=N2 (stereo not given in full),-35.2% (active),16.8,32.2%,19.5%,-13.6% (active),0.735% (active),11.1%,-67.3% (active),69.3%,7.66% (active)
O=C(Cc1cccc(OC(F)(F)F)c1)Nc1ccc(CCCCc2nnc(NC(=O)Cc3ccccn3)s2)nn1,116%,73.8,68.5%,45.1%,65%,70%,70.4%,20.6%,43%,43.8%
Cc1cccc(-c2nc(Nc3ccc4ncsc4c3)c3ccccc3n2)n1,83.8%,79.1,92%,69.1%,87.2%,91.9%,105%,83.6%,37.5%,64.2%
CCCCC#Cc1c(I)n(C)c(=O)[nH]c1=O,63.2%,52.9,39.4%,-78% (active),50%,-75.7% (active),-54.2% (active),94.2%,-51.4% (active),-61.1% (active)
O=C(CSc1nnc(-c2cc(-c3ccccc3)nc3ccccc23)n1-c1ccccc1)Nc1ccc(C(=O)/C=C/c2ccc(Cl)cc2)cc1,112%,88.5,85.1%,84.4%,110%,87.1%,81.5%,81.5%,72.2%,68.6%
COc1ccc(-c2n[nH]c(=O)c3nc(NC(=S)Nc4ccc(Oc5ccccc5)cc4)sc23)cc1,98.6%,106,100%,77.1%,92.8%,105%,87.3%,80.4%,81.2%,96.9%
COc1cc(OC)c(C(=O)C(CN(C)C)CN(C)C)cc1OC,105%,20.3,107%,10.4%,-79.2% (active),-87.6% (active),20.3%,113%,-58.1% (active),-39.8% (active)
